In PubChem BioAssay (Tox21):
A number with no mark means an inactive call. Results filed as inconclusive are left out. Where a call stands in place of a potency, no number is given. The source made the active and inactive calls. Unless noted, calls come from the whole dose curve; as a rule, active = well fitted curve in the direction sought with a large enough effect in the repeat runs; inconclusive = weak or mixed curves; inactive = no such curve, though single readings can be large; an effect the other way counts as inactive or inconclusive.

What was measured:
[1] = qHTS RealTime-Glo MT Cell Viability Assay in HEK293 cells - 24 hour (AID 1224886); note: nearly all actives have a fitted effect of over 50% in size; note: potency is the fitted concentration of half-maximal effect; for activity change, negative = cytotoxicity: top concentration of the series differs between compounds
Procedure, shortened: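 Nonlytic real-time viability readout: viable cells convert prosubstrate to NanoLuc substrate, giving luminescence proportional to live cell number. HEK293, 600 cells/well, compound added after 5 h, continuous culture at 37 C.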

[2] = qHTS RealTime-Glo MT Cell Viability Assay in HEK293 cells - 8 hour (AID 1224887); note: nearly all actives have a fitted effect of over 50% in size; note: potency is the fitted concentration of half-maximal effect; for activity change, negative = cytotoxicity: top concentration of the series differs between compounds
Procedure, shortened: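 Kinetic, non-lysing viability readout. Seed HEK293 (600/well) with reagent, incubate 5 h at 37 C/5% CO2, pin 23 nL compound in DMSO, incubate at 37 C, read luminescence at 0, 8, 16, 24, 32, 40 h.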

[3] = A CellTox Green Cytotoxicity Assay to monitor cytotoxicity in HEK293 cells - 16 hour (AID 1224888); note: nearly all actives have a fitted effect of over 35% in size
Procedure, shortened: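 Real-time, in one plate: 600 HEK293 cells/well with dead-cell DNA dye, pinned compound after 5 h, 37 C incubation over 40 h; viable cells give no appreciable fluorescence.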

[4] = qHTS RealTime-Glo MT Cell Viability Assay in HepG2 cells - 0 hour (AID 1224889); note: nearly all actives have a fitted effect of over 50% in size
Procedure, shortened: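 Luminescence read-out: viable HepG2 cells reduce a prosubstrate to a NanoLuc substrate, giving a signal proportional to live cell number. Reads taken at 0, 8, 16, 24, 32 and 40 h of compound exposure at 37 C.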

[5] = A CellTox Green Cytotoxicity Assay to monitor cytotoxicity in HepG2 cells - 8 hour (AID 1224890); note: nearly all actives have a fitted effect of over 45% in size
Procedure, shortened: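 Cytotoxicity was tracked as dead-cell DNA fluorescence in HepG2 cells treated with test compounds at 37 C; each time-point value comes from one kinetic series spanning 0, 8, 16, 24, 32 and 40 h.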

[6] = qHTS assay to identify small molecule antagonists of the estrogen receptor alpha (ER-alpha) signaling pathway using the BG1 cell line in the presence of 0.1 nM 17-beta-estradiol - cell viability counter screen (AID 1259241); note: nearly all actives have a fitted effect of over 40% in size
Procedure, shortened: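 VM7Luc4E2, 4,000 cells/well, phenol red-free medium + 10% charcoal-stripped FBS; 24 hr plating; cpd + 0.1 nM E2 final, 22 hr 37C/5% CO2; CellTiter-Fluor 30 min, fluorescence.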

[7] = qHTS assay to identify small molecule antagonists of the androgen receptor (AR) signaling pathway using the MDA cell line in the presence of 0.5 nM R1881 - cell viability counter screen (AID 1259242); note: nearly all actives have a fitted effect of over 45% in size
Procedure, shortened: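 Cells seeded at 3,000/well and allowed 5 hr at 37C, 0% CO2 before compound transfer and R1881 (0.5 nM final) addition; 16 hr later, live-cell protease fluorescence indicated cytotoxicity.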

[8] = biological target: Estrogen receptor (Homo sapiens) (UniProt P03372); test: qHTS assay to identify small molecule antagonists of the estrogen receptor alpha (ER-alpha) signaling pathway using the BG1 cell line in the presence of 0.1 nM 17-beta-estradiol (AID 1259244); note: nearly all actives have a fitted effect of over 50% in size
Procedure, shortened: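 Luciferase signal from VM7Luc4E2 ERE-reporter cells, co-dosed with test compound and 0.1 nM final 17beta-estradiol for 22 h, read with ONE-Glo.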

[9] = qHTS assay to identify small molecule phospholipidosis (PLD) inducers (AID 1259344; active = well fitted curve in the direction sought with a large enough effect; an effect the other way counts as inactive or inconclusive)
Procedure, shortened: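 Cells (HepG2, 900 per well) attach for 4 h, receive LipidTOX Red and compound together, incubate 24 h at 37 C, are fixed 30 min with paraformaldehyde/Hoechst, then imaged at one site per well.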

[10] = qHTS assay to identify small molecule HDAC inhibitors (AID 1259364);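 note: wild-type HCT-116 cells with endogenous class I/II HDAC activity; top concentration of the series differs between compounds; nearly all actives have a fitted effect of over 45% in size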
Procedure, shortened: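 HCT-116 wt cells, 1,500/well, overnight attach. Compounds (DMSO) 2 h, 37 °C. HDAC-Glo I/II, 30 min RT. Luminescence.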

[11] = qHTS assay to identify small molecule HDAC inhibitors - cell viability counter screen (AID 1259365)
Procedure, shortened: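 Luminescence from CellTiter-Glo, developed 30min at room temperature, reports viability of wild-type HCT-116 cells treated 2hr with compounds at 37 C and 5% CO2 after overnight plating.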

[12] = qHTS assay to identify small molecule agonists of the sonic hedgehog signaling (Shh) pathway - cell viability counter screen (AID 1259366); note: nearly all actives have a fitted effect of over 50% in size
Procedure, shortened: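 Cytotoxicity counter screen run in the same wells as the Shh reporter assay. NIH/3T3 cells carrying a Gli1 response element–driven luciferase were treated with DMSO-dissolved compounds for 24hr, and live-cell protease activity was measured with CellTiter-Fluor.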

[13] = qHTS assay to identify small molecule antagonists of the sonic hedgehog signaling (Shh) pathway - cell viability counter screen (AID 1259367); note: nearly all actives have a fitted effect of over 55% in size
Procedure, shortened: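 Cytotoxicity was assessed in parallel with Shh reporter activity by measuring live-cell protease fluorescence (CellTiter-Fluor) in NIH/3T3 cells stably carrying Gli1-Luc, treated with compound under conditioned medium stimulation for 23 hr plus 1 hr reagent incubation.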

[14] = qHTS assay to identify small molecule antagonists of the sonic hedgehog signaling (Shh) pathway (AID 1259369; calls by dose curve; note: nearly all actives have a fitted effect of over 45% in size)
Procedure, shortened: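 Read-out is luminescence from a firefly luciferase gene controlled by the Gli1 response element, in 3T3Gli1-Luc cells pre-incubated 4hr then exposed to compounds and conditioned medium for 24hr.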

[15] = biological target: Estrogen receptor beta (Homo sapiens) (UniProt Q92731); test: qHTS assay to identify small molecule agonists of the estrogen receptor beta (ER-beta) signaling pathway (AID 1259377; active = well fitted activation curve with a large enough effect in the signal ratio in the repeat runs, not every such curve was filed as active; the % refers to the signal ratio)
Procedure, shortened: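 HEK293T ER-beta-UAS-bla; 2% charcoal-stripped FBS; cells pre-incubated 6 hr, compound 16 hr, 37C/5% CO2; LiveBLAzer B/G FRET substrate 2 h RT; fluorescence intensity read.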

[16] = biological target: Estrogen receptor beta (Homo sapiens) (UniProt Q92731); test: qHTS assay to identify small molecule antagonists of the estrogen receptor beta (ER-beta) signaling pathway (AID 1259378; active = well fitted inhibition curve with a large enough effect in the signal ratio in the repeat runs, not every such curve was filed as active; the % refers to the signal ratio)
Procedure, shortened: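 ER-beta-UAS-bla HEK293T (GripTite) cells in 2% charcoal-stripped FBS medium were preincubated 6 hr at 37C, dosed with compound, then stimulated with 1 nM E2 (final) for 16 hr; beta-lactamase reporter read by B/G FRET fluorescence after 2 hr substrate loading.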

[17] = qHTS assay to identify small molecule agonists of the androgen receptor (AR) signaling pathway in the presence of an antagonist - cell viability counter screen (AID 1259379);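 note: MDA-kb2 human breast cancer cells carrying an MMTV luciferase reporter; series mostly up to about 92 µM; nearly all actives have a fitted effect of over 25% in size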
Procedure, shortened: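 Each compound was tested at 15 concentrations on MDA-kb2 cells in the presence of 3.0uM nilutamide. Viability was measured by CellTiter-Fluor fluorescence after a 16 hr incubation at 37C in a CO2-free atmosphere.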

[18] = qHTS assay to identify small molecule agonists of the sonic hedgehog signaling (Shh) pathway (AID 1259368; calls by dose curve;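 note: NIH/3T3-derived 3T3Gli1-Luc cells carrying a stable Gli1-driven firefly luciferase reporter; series mostly up to about 92 µM; nearly all actives have a fitted effect of over 15% in size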)
Procedure, shortened: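 Following a 24 hr incubation with DMSO-dissolved compounds at 37 C, 5% CO2, Gli1-Luc NIH/3T3-derived cells received luciferase reagent for 30 min at room temperature prior to luminescence measurement.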

[19] = qHTS assay to identify small molecule agonists of the estrogen receptor beta (ER-beta) signaling pathway - cell viability counter screen (AID 1259380); note: nearly all actives have a fitted effect of over 30% in size
Procedure, shortened: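 Compounds dissolved in DMSO were pin-transferred onto ER-beta-UAS-bla HEK293T cells that had settled 6 hr, and exposure ran 16 hr at 37C. Following the reporter read, CellTiter-Glo luminescence after 30 min at room temperature indicated cytotoxicity.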

[20] = biological target: Androgen receptor (Homo sapiens) (UniProt P10275); test: qHTS assay to identify small molecule antagonists of the androgen receptor (AR) signaling pathway using the MDA cell line in the presence of 0.5 nM R1881 (AID 1259243); note: nearly all actives have a fitted effect of over 50% in size
Procedure, shortened: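 Luminescence from an AR/GR-responsive MMTV-luciferase construct in MDA-kb2 breast carcinoma cells, read 30 min after ONE-Glo, following 16 hr co-treatment with compounds and 0.5 nM R1881.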

Chain of Estrogen receptor (Homo sapiens) (P03372 whole entry, looked up): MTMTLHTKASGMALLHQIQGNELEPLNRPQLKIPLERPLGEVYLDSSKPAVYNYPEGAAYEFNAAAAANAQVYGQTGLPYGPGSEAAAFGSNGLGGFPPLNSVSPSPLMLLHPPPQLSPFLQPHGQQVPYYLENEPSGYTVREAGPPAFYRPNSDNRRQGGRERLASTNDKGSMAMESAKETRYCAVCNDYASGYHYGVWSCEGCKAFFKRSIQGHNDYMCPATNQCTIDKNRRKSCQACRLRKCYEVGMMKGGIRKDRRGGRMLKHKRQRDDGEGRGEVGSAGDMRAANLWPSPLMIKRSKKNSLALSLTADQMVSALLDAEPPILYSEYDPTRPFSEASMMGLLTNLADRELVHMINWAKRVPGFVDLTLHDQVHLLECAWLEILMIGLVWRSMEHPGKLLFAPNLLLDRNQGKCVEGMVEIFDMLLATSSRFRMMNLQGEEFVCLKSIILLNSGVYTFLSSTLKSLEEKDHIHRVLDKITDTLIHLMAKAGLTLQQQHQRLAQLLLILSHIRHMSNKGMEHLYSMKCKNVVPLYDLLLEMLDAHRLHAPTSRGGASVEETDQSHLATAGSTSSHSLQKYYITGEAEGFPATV
Chain of Estrogen receptor beta (Homo sapiens) (Q92731 whole entry, looked up): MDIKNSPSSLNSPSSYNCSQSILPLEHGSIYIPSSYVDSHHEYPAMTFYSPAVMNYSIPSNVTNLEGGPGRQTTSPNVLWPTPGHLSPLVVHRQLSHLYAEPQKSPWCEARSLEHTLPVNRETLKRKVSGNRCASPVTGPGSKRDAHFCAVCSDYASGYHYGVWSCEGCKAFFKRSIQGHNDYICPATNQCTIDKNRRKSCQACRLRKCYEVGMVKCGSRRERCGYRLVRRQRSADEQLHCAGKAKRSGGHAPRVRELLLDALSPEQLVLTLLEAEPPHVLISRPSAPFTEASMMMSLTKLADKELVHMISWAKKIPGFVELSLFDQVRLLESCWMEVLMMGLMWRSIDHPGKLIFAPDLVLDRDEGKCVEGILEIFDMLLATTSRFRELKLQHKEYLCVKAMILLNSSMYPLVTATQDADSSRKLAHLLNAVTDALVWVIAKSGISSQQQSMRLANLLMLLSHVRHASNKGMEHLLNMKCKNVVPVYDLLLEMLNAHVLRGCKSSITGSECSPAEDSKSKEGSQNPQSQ
Chain of Androgen receptor (Homo sapiens) (P10275 whole entry, looked up): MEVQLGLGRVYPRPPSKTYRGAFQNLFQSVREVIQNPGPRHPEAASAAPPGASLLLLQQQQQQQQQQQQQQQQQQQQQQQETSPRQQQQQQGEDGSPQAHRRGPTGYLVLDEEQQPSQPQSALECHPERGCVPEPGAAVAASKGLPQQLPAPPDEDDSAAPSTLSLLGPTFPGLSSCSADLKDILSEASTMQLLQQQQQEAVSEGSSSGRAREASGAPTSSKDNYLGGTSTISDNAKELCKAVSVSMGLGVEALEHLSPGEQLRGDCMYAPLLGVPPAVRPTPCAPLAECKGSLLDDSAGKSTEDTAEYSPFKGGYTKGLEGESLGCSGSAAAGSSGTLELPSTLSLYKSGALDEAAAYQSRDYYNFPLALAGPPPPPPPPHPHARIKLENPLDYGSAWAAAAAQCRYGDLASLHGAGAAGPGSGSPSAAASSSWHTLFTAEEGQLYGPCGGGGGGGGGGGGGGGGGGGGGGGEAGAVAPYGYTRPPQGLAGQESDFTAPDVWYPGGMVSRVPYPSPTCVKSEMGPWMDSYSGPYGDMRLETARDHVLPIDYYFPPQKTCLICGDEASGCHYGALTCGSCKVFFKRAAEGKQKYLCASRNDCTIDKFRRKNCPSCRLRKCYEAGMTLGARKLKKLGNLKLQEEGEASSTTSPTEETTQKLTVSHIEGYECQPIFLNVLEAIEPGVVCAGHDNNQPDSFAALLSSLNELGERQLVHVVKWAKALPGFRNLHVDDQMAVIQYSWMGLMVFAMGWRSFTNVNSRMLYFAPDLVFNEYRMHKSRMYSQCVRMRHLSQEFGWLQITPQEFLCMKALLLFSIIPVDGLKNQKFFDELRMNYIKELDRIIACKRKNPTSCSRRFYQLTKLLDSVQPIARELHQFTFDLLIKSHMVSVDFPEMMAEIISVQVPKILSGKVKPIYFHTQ

With `O=C1CC[C@H](C(=O)N2CCCCC2)N1` the Potency [1] was “inactive”, the Potency [2] was “inactive” and the Potency [3] was “inactive”. The Potency [4] was “inactive”, the Potency [5] was “inactive” and the Potency [6] was “inactive”. For the same compound, the Potency [7] was “inactive”, the Potency [8] was “inactive” and the outcome [9] was “inactive”. The Potency [10] was “inactive”, the outcome [11] was “inactive” and the Potency [12] was “inactive”. The Potency [13] was “inactive”, the Potency [14] was “inactive” and the Potency [15] was “inactive”. The outcome [16] was “inactive” and the Potency [17] was “inactive”.
For `O=c1[nH]c(=O)c2[nH]c(=O)[nH]c2[nH]1`, the activity change, negative = cytotoxicity [1] was 8.57% [at 6.97 µM], the activity change, negative = cytotoxicity [2] was 9.35% [at 6.97 µM] and the activity change [3] was -15.6% [at 6.97 µM, hits give high values]. For the same compound, the activity change, negative = cytotoxicity [4] was -4.02% [at 6.97 µM], the cytotoxicity increase [5] was 1.39% [at 6.97 µM] and the activity change, negative = cytotoxicity [6] was 0.489% [at 8.39 µM]. The viability change, negative = cytotoxic [7] was -0.67% [at 8.39 µM], the activity change, negative = inhibition [8] was -0.565% [at 8.39 µM] and the outcome [9] was “inactive”. The activity change, negative = inhibition [10] was 11.3% [at 8.39 µM], the activity change, negative = cytotoxicity [11] was 0.314% [at 8.39 µM] and the viability change, negative = cytotoxic [12] was -3.05% [at 8.39 µM]. For the same compound, the viability change, negative = cytotoxic [13] was 0.704% [at 8.39 µM], the activity change [18] was 0.435% [at 8.39 µM] and the activity change, negative = inhibition [14] was 16.8% [at 8.39 µM]. For the same compound, the activation [15] was -1.14% [at 8.39 µM], the activity change, negative = cytotoxicity [17] was -1.23% [at 8.39 µM] and the activity change, negative = cytotoxicity [19] was 0.228% [at 8.39 µM].
With `CCS(=O)(=O)CCn1c([N+](=O)[O-])cnc1C` the Potency [1] was “inactive”, the Potency [2] was “inactive” and the Potency [3] was “inactive”. The Potency [4] was “inactive”, the Potency [5] was “inactive” and the Potency [6] was “inactive”. The Potency [7] was “inactive”, the Potency [8] was “inactive” and the outcome [9] was “inactive”. For the same compound, the Potency [10] was “inactive”, the outcome [11] was “inactive” and the Potency [12] was “inactive”. The Potency [13] was “inactive”, the outcome [18] was “inactive” and the Potency [17] was “inactive”. For the same compound, the outcome [19] was “inactive”.
With `CCNC(=O)/C=C/c1cccc(Br)c1` the Potency [1] was “inactive”, the Potency [2] was “inactive” and the Potency [3] was “inactive”. The Potency [4] was “inactive”, the Potency [5] was “inactive” and the Potency [6] was “inactive”. The Potency [7] was “inactive”, the outcome [20] was “inactive” and the outcome [9] was “inactive”. The outcome [11] was “inactive”, the Potency [12] was “inactive” and the outcome [18] was “inactive”. The Potency [14] was “inactive”, the Potency [15] was “inactive” and the outcome [16] was “inactive”. For the same compound, the Potency [17] was “inactive” and the outcome [19] was “inactive”.
With `O=C(Nc1cccc(C2=NCCN2)c1)Nc1cccc(C2=NCCN2)c1` the activity change, negative = cytotoxicity [1] was -1.62% [at 15.8 µM], the activity change, negative = cytotoxicity [2] was -0.375% [at 15.8 µM] and the activity change [3] was -6.11% [at 15.8 µM, hits give high values]. It also gave an activity change, negative = cytotoxicity [4] of -1.91% [at 15.8 µM], a cytotoxicity increase [5] of -10.2% [at 15.8 µM] and an activity change, negative = cytotoxicity [6] of -3.18% [at 19 µM]. For the same compound, the viability change, negative = cytotoxic [7] was -0.888% [at 19 µM], the activity change, negative = inhibition [8] was -4.15% [at 19 µM] and the outcome [9] was “inactive”. It also gave an activity change, negative = inhibition [10] of 3.65% [at 19 µM], an activity change, negative = cytotoxicity [11] of 1.17% [at 19 µM] and a viability change, negative = cytotoxic [12] of 8.12% [at 19 µM]. It also gave a viability change, negative = cytotoxic [13] of 0.404% [at 19 µM], an activity change [18] of 1.95% [at 18.9 µM] and an activity change, negative = inhibition [14] of 17.1% [at 19 µM]. It also gave an activity change, negative = cytotoxicity [17] of 1.81% [at 19 µM] and an activity change, negative = cytotoxicity [19] of 2.07% [at 19 µM].
In the case of `CCCCOC(=O)[C@@H](C)Oc1ccc(Oc2ccc(C(F)(F)F)cn2)cc1`, the Potency [1] is reported as 31.1 µM (active), the Potency [2] is reported as 24.7 µM (active) and the Potency [3] is reported as “inactive”. For the same compound, the Potency [4] was “inactive”, the Potency [5] was “inactive” and the Potency [6] was “inactive”. The Potency [7] was “inactive”, the Potency [8] was “inactive” and the Potency [10] was “inactive”. The outcome [11] was “inactive”, the Potency [12] was “inactive” and the Potency [13] was “inactive”. For the same compound, the outcome [18] was “inactive”, the Potency [14] was “inactive” and the Potency [15] was “inactive”. The outcome [16] was “inactive” and the Potency [17] was “inactive”.
With `Cc1cccc(Nc2ccncc2S(=O)(=O)NC(=O)NC(C)C)c1` the Potency [1] was “inactive”, the Potency [2] was “inactive” and the Potency [3] was “inactive”. For the same compound, the Potency [4] was “inactive”, the Potency [5] was “inactive” and the Potency [6] was “inactive”. The Potency [7] was “inactive”, the Potency [8] was “inactive” and the outcome [9] was “inactive”. The Potency [10] was “inactive”, the outcome [11] was “inactive” and the Potency [12] was “inactive”. The Potency [13] was “inactive”, the outcome [18] was “inactive” and the Potency [14] was “inactive”. The Potency [15] was “inactive” and the Potency [17] was “inactive”.
